Here are results for 23 compounds from PubChem BioAssay (NCATS).

Structures are written as SMILES. Results filed as inconclusive are left out. The source made the active and inactive calls. Unless noted, the call rests on the fitted dose curve; in most records, active means well fitted curve in the direction sought with a large enough effect; inconclusive means small, poorly fitted or top-dose-only effect, or another doubt; inactive means no such curve, though single readings can be large; an effect the other way counts as inactive or inconclusive.

The nature of assay [1]: Cell Viability - LYMP1-002 - Assay at 40 hr (AID 994). Further: nearly all actives have a fitted effect of over 60% in size. Further: potency means the concentration at half of the fitted maximal effect. The gist of the method: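 Viability in the human lymphoblastoid line was measured as intracellular ATP via CellTiter-Glo after 40 hr compound exposure. Tetraoctylammonium bromide served as positive control.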
Assay [2] in a line: qHTS Assay for Lipid Storage Modulators (AID 1519; calls by dose curve; on activity change, negative = inhibition: on the % scale 0 is the no-effect control and ±100 the full control effect). The conditions noted are these: Drosophila S3 cells, BODIPY lipid droplet/cell ratio, laser cytometry, cells loaded with oleic acid; for activity change, negative = inhibition: at 57.5 µM (top of the series). An outline of the steps:
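Cells seeded at 5,000 per well were treated with compounds over a concentration series and loaded with oleic acid (400 uM, as added). Lipid droplet fluorescence (488 nm excitation, 500-530 nm channel) was read by laser-scanning cytometry and normalized to 20 uM Triacsin C.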

The target in assay [3] is Endonuclease 4 (Escherichia coli (strain K12)) (UniProt P0A6C1). Description: Counterscreen for APE1 Inhibitors: qHTS Validation Assay for Inhibitors of Endonuclease IV (AID 1708). Further: on the % scale 0 is the no-effect control and ±100 the full control effect. The gist of the method:
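2 nM enzyme was preincubated with compounds for 15 min at room temperature in 50 mM Tris-HCl pH 7.5, 50 mM NaCl, 2 mM MgCl2, 1 mM DTT, 0.01% Tween-20. 50 nM THF-abasic TAMRA/BHQ-2 duplex substrate started the reaction.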

Assay [4] is described as follows: qHTS for differential inhibitors of proliferation of Plasmodium falciparum line GB4 (AID 1816).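 Further: parasite growth measured after 72 h incubation.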 Further: potency means the concentration at half of the fitted maximal effect.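 On activity change, negative = inhibition: 0% = vehicle DMSO and -100% = reference inhibitor.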 The conditions noted are these: Potency: Plasmodium falciparum GB4 proliferation inhibition. A general note: In qHTS, concentration-response curves come from the screen itself.
Assay [5] in a line: qHTS for differential inhibitors of proliferation of Plasmodium falciparum line 3D7 (AID 1876). Further: potency means the concentration at half of the fitted maximal effect.
A short description of assay [6]: qHTS for differential inhibitors of proliferation of Plasmodium falciparum line D10 (AID 1877).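 Further: parasites grown with compound for 72 h before DNA staining.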 Further: potency means the concentration at half of the fitted maximal effect.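 On activity change, negative = inhibition: plate controls were vehicle wells for no effect and reference inhibitor wells for full effect.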
Assay [7] in a line: qHTS for differential inhibitors of proliferation of Plasmodium falciparum line Dd2 (AID 1882). Further: nearly all actives have a fitted effect of over 65% in size. Further: potency means the concentration at half of the fitted maximal effect.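 On activity change, negative = inhibition: compound exposure of 72 h on infected erythrocytes; plate controls were DMSO vehicle for no effect and 0.29 µM artemisinin for full effect.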 Particulars: Potency: Plasmodium falciparum Dd2 proliferation inhibition. The gist of the method: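 SYBR Green I DNA fluorescence read-out, ex 485/em 535 nm. Signals were normalized to 0.29 uM artemisinin and DMSO wells, then corrected using vehicle-only plates flanking each stack. Parasite growth ran 72 h in erythrocytes before lysis.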

The target of assay [8] is alpha-glucosidase (Oryza sativa, rice) (UniProt Q653V4). Description: Counterscreen for Glucocerebrosidase Inhibitors: qHTS Assay for Rice alpha-Glucosidase at pH 5.0 (AID 997).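 Further: 0% = full activity with enzyme and -100% = basal without enzyme.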 The gist of the method: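 Rice alpha-glucosidase (4 nM final) with 400 uM 4-methylumbelliferyl-alpha-D-glucopyranoside in citrate buffer pH 5.0, 20 min at room temperature, stopped at pH 10; fluorescence 365/440 nm, compounds 0.7 nM–77 uM, AC50 from Hill fits.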

The nature of assay [9]: qHTS for differential inhibitors of proliferation of Plasmodium falciparum line 7G8 (AID 1815).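 Further: potency means the concentration at half of the fitted maximal effect; parasite growth measured after three days of incubation.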
[10] abbreviates: measured here: cell count channel max response.
[11] abbreviates: measured here: lipid channel max response.

For the compound `Nc1c2ccccc2nc2ccccc12`, the Potency in [1] is 12.6 µM (active).

As to `Nc1cccc2c(N)cccc12`, the Potency entry in assay [1] is “inactive”.

As to `OCc1c[nH]c2ccccc12`, in assay [1], the Potency result was “inactive”. In addition, in assay [2], the activity change, negative = inhibition is 3.03% (inactive). For the same compound, the max response in assay [2] (setting [10]) worked out at 0.192%; in assay [2] (setting [11]), 7.12%.

Regarding `CC(C)C(C)(C)C(C)(C)C(C)(C)S`, in [1], the Potency entry is “inactive”.

As for `Brc1ccccc1-c1ccccc1`, the Potency entry in assay [1] is “inactive”.

Turning to `CC(C)(c1ccc(O)cc1)c1ccc(O)cc1`, the Potency result in assay [1] is “inactive”.

Consider `C[C@]12CCC(=O)C=C1CC[C@@H]1[C@@H]2[C@@H](O)C[C@@]2(C)[C@H]1CC[C@]2(O)C(=O)COC(=O)CCC(=O)O`, for which the call in assay [3] was inactive. In addition, the Potency result in [4], in assay [5], in assay [6] and in assay [7] was “inactive” each time.

As for `Oc1ccccc1`, the Potency entry in assay [1] was “inactive”.

Take `Nc1ccc(O)cc1`: the Potency in assay [1] was 50.1 µM (active).

In the case of `O=[N+]([O-])c1ccc(-c2nc(-c3ccc(F)cc3)c(-c3ccncc3)[nH]2)cc1`, the outcome in assay [8] and in [3] was inactive. Also, the Potency in assay [9] was 4.47 µM (active); in [4], 3.98 µM (active); in assay [5], 3.55 µM (active); in assay [6], 5.01 µM (active); in assay [7] it was 6.31 µM (active).

Take `O=C(Oc1ccccc1)c1ccccc1O`: in assay [1], the Potency entry was “inactive”.

On to `COc1cc(C=O)ccc1O`, for which the Potency entry in assay [1] was “inactive”.

Regarding `O=C(NO)c1ccccc1`, in [1], the Potency result was “inactive”.

On to `O=C(c1ccccc1)c1ccccc1`, for which the Potency entry in assay [1] is “inactive”.

Turning to `CCCCC(CC)COC(=O)c1ccccc1C(=O)O` (stereo unspecified), in [1], the Potency entry was “inactive”.

Turning to `Cc1ccc(O)cc1`, the Potency entry in [1] was “inactive”. Besides, the activity change, negative = inhibition in [2] is 6.36% (inactive). Also, the max response in assay [2] (setting [10]) was found to be 10.2%; in [2] (setting [11]) it was 20.7%.

Regarding `CC(=O)OC/C=C(C)/C=C/C=C(C)/C=C/C1=C(C)CCCC1(C)C`, in [1], the Potency result was “inactive”.

Take `C1=CC2C3C=CC(C3)C2C1` (stereo unspecified): in [1], the Potency entry is “inactive”.

Turning to `CC(C)N(CCC(=O)c1ccc2ccccc2c1)Cc1ccccc1`, the outcome in assay [8] and in assay [3] was inactive. The Potency result in [5], in assay [6] and in [7] was “inactive” throughout.

As to `CCCCCCCCCCCCCCCC[n+]1ccccc1`, the Potency in [1] is 7.94 µM (active).

Turning to `CCCC(=O)c1cc(O)c(O)cc1O`, the Potency entry in assay [1] is “inactive”.

On to `Cc1cc(C(C)(C)C)c(O)c(C(C)(C)C)c1`, for which the Potency result in assay [1] was “inactive”. Also, the activity change, negative = inhibition in assay [2] is 4.82% (inactive). Further, the results for the max response in assay [2] (setting [10]) and in assay [2] (setting [11]) were 4.25% and 10.5%, respectively.

For the compound `c1ccc2occc2c1`, the Potency result in assay [1] is “inactive”.
